Values joined by “and” are separate entries in the source; they are usually repeats but may differ in a detail not shown here. Equal entries are not always repeated. Where a structure was tested more than once in an assay, its records may differ in their call. Active and inactive are the calls of the source.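 The calls were made as follows, unless noted: active = thallium flux through the channel raised or lowered by more than 3 SD from vehicle-only wells, actives on both sides; inactive = the rest.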

The nature of experiment [1]: stimulators of nuclear beta-catenin in C2C12, primary screen, imaging, WNT3A-conditioned medium, mouse C2C12, NPC library (AID 1117326; in the data active = nuclear beta-catenin stimulation mostly above about 4.2%, no sharp cut-off; inactive = mostly below about 10%). Conditions: stronger effect = higher value.
A short description of experiment [2]: stimulators of insulin release from INS-1E, primary screen, cell-based, 5 mM glucose, NPC library (AID 1117329;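 active = compound raises insulin release from rat beta cells at 5 mM glucose, no numeric limit stated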). Conditions: rat INS-1E insulin secretion, at 10 µM, stronger effect = higher value.
The nature of experiment [3]: growth inhibition of GSK3B-pretreated HCT116 cells – cell-based, CellTiter-Glo, 0.2 to 20 µM (AID 1117336;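 active = compounds lowering colon cancer cell viability after pretreatment blocking the GSK3B kinase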). The note with it: HCT116 viability after GSK3B inhibitor, at 20 µM, stronger effect = higher value. A general note: Cellular ATP, detected with luciferase, serves as a proxy for viable cell number.
Experiment [4] can be described thus: inhibition of endothelial tube formation, primary screen, imaging, VEGF stimulated, CD31 staining, tube area, NPC library (AID 1117340;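 active = compound that reduces growth-factor-driven endothelial tube area in a mixed cell culture, no cutoff stated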). The note with it: VEGF-stimulated ADSC/ECFC co-culture, at 10 µM, stronger effect = higher value.
A short description of experiment [5]: glucagon-like peptide 1 release enhancers, primary assay, NCI-H716 cell line, NPC library (AID 1117341;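 active = compound raises GLP1 secretion from the human gut endocrine cells, with no numeric limit stated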). The note with it: NCI-H716 cells, at 10 µM, stronger effect = higher value.
The nature of experiment [6]: HCT116 colon cancer cell growth inhibition, primary screen, CellTiter-Glo luminescence, NPC library (AID 1117342;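 active = compounds that lower survival of HCT116 colon cancer cells in the luminescence readout, no numeric limit stated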). Conditions: at 20 µM (top of the series).
Experiment [7] in a line: CellTiter-Glo luminescent readout of SW480 viability loss, NPC library primary (AID 1117343;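 active = compounds that lower viability of the colon cancer cells in the luminescence readout, with no numeric limit stated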). Conditions: CellTiter-Glo luminescence; at 20 µM (top of the series).
Experiment [8] in a line: decreased DLD-1 cellular survival, CellTiter-Glo luminescent readout, NPC compound collection, primary HTS (AID 1117346;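 active = compounds that lower survival of DLD-1 colon cancer cells in the luminescence readout, no cutoff given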). The note with it: DLD-1 viability, CellTiter-Glo luminescence; at 20 µM (top of the series).
Experiment [9] concerns the target 6-phosphogluconate dehydrogenase, decarboxylating (Homo sapiens) (UniProt P52209). The experiment in a line: 6PGD enzyme inhibitors, primary screen, biochemical, human, recombinant enzyme, NADPH absorbance (AID 1159550;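 active = at least 20% inhibition of 6-phosphogluconate dehydrogenase activity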). Conditions: recombinant 6PGD, NADPH absorbance 341 nm; at 10 µM; stronger effect = higher value.
Experiment [10] is described as follows: differential killing of epithelial or mesenchymal cells, primary screen, imaging, PC-3E GFP, TEM4-18 mCherry, co-culture (AID 1345086;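 active = compounds killing one labelled cell type while sparing the other, by normalised counts and ratio limits, not self-fluorescent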;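 as to all read-outs here: cells exposed to compound for 72 h before imaging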;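 as to red/green cell ratio (normalised): normalised mesenchymal count divided by normalised epithelial count so high means epithelial killing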). Conditions: imaging cell counts, at 1 µM; for red/green cell ratio (normalised): actives lie on both sides, counts scaled to control wells, 1 = unselective.
A short description of experiment [11]: survival rescue of mitochondrial mutant cells in low glucose, primary screen, MELAS cybrids, Rieske KO mouse fibroblasts, CellTiter-Glo (AID 1508586;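 active = mean z-score across replicates of 1.96 or higher in either the MELAS or the Rieske mutant cell line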;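 also: z relative to plate mean and SD of compound and empty wells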).
Experiment [12] deals with NAD(+) hydrolase SARM1 (Homo sapiens) (UniProt Q6SZW1). The experiment in a line: SARM1 TIR NADase inhibitors, cell lysate, NAD-Glo luminescence (AID 1508614;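 active = compound whose remaining NAD level is above about 45 nM, limit read from the data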;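 also: higher remaining NAD means stronger inhibition of SARM1 NADase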). The note with it: SAM-TIR HEK293T lysate NADase, at 1 µM, stronger effect = higher value.
Chain of NAD(+) hydrolase SARM1 (Homo sapiens) (Q6SZW1 whole entry, looked up, the tested form may be a part): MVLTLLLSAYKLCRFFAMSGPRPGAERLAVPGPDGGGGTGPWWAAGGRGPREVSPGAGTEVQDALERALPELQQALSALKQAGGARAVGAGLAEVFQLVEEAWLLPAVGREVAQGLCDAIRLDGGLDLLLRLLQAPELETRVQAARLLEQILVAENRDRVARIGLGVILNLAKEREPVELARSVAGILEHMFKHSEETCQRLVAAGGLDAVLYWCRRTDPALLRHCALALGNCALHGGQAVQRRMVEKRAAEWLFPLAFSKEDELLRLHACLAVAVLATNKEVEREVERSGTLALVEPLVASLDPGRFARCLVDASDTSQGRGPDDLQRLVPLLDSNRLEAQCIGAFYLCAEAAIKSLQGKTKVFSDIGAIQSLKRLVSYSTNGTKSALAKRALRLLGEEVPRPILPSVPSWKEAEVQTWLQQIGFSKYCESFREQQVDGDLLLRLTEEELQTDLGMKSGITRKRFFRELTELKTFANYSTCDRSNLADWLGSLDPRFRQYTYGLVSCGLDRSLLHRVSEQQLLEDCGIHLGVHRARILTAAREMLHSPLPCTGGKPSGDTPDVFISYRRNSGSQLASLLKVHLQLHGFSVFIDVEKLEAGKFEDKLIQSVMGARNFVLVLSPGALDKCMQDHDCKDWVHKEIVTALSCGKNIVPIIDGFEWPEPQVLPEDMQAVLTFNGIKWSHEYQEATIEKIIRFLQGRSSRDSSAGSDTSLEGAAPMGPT
Experiment [13] deals with Mitogen-activated protein kinase 7 (Homo sapiens) (UniProt Q13164). The experiment in a line: ERK5 transactivation activators in reporter cells, primary screen, cell-based, HTS (AID 1508626;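 active = luciferase signal above three times the same-plate solvent-only control wells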;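 also: luciferase driven by Gal4-ERK5 fusion binding five Gal4 sites before minimal TATA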). Conditions: HeLa Gal4-ERK5 transactivation, 18 h, at 5 µM, stronger effect = higher value.
Chain of Mitogen-activated protein kinase 7 (Homo sapiens) (Q13164 whole entry, looked up, the tested form may be a part): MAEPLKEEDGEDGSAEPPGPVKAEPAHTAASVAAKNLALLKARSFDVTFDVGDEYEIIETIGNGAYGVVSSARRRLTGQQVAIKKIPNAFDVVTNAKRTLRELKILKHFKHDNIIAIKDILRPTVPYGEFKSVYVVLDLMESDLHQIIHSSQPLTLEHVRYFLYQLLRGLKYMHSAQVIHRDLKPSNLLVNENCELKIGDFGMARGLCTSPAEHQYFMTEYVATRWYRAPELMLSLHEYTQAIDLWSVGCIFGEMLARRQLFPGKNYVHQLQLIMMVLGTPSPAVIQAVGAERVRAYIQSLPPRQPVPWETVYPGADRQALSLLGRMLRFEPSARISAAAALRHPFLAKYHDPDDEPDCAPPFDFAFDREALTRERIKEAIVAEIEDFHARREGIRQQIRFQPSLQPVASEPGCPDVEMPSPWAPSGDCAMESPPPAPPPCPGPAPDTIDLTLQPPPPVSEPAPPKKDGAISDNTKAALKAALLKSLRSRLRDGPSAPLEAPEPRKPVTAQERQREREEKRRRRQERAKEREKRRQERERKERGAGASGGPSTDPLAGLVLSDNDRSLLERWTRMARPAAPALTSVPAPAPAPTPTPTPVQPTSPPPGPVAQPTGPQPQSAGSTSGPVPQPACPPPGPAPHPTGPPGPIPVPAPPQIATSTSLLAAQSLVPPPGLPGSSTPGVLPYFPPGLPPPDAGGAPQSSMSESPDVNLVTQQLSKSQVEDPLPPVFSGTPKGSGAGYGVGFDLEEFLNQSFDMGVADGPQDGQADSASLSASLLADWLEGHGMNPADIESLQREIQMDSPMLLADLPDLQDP
For experiment [14], the system named is F380Y. Briefly: modulators of BK channel variants, profiling panel, selectivity assay, cell-based, U2OS BacMam, thallium flux, beta subunits (AID 1259406).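 Also: initial slope of Thallos dye fluorescence rise after thallium is added; log ratio against the mean of 0.3% DMSO vehicle wells on the same plate.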 The note with it: at 30 µM.
The subject of experiment [15] is F380Y/beta2Delta. The description is as above. Conditions: at 30 µM.
In experiment [16] the target is Calcium-activated potassium channel subunit alpha-1 (Homo sapiens) + Leucine-rich repeat-containing protein 26 (Homo sapiens) (UniProt Q12791+Q2I0M4). The experiment is described as above. The note with it: F380Y/Slo1WT/gamma1, at 30 µM.
Chain of Calcium-activated potassium channel subunit alpha-1 (Homo sapiens) + Leucine-rich repeat-containing protein 26 (Homo sapiens) (Q2I0M4 whole entry, looked up, one chain of several): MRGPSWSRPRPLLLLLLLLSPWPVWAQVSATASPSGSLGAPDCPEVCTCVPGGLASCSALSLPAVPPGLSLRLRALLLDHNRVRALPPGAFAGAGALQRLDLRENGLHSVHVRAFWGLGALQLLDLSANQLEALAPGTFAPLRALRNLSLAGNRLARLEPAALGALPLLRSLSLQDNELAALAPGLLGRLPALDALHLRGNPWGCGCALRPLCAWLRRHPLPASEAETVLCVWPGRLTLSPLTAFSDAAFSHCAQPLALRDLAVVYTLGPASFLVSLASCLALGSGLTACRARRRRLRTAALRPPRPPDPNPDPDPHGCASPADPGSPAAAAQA
Experiment [17] deals with R275C. The experiment is described as above. Conditions: at 30 µM.
The subject of experiment [18] is R275C/beta1. The experiment is described as above. The note with it: at 30 µM.
Experiment [19] has as its system R275C/beta2Delta. The experiment is described as above. The note with it: at 30 µM.
Setting [20] is: measured here: epithelial PC-3E GFP cell survival.
Where [21] appears, read: measured here: mesenchymal TEM4-18 mCherry cell survival.
Setting [22] is: MELAS cybrid survival, CellTiter-Glo 48 h, stronger effect = higher value.
[23] abbreviates: Rieske KO mouse fibroblast survival, CellTiter-Glo 72 h.

Chain of 6-phosphogluconate dehydrogenase, decarboxylating (Homo sapiens) (P52209 whole entry, looked up): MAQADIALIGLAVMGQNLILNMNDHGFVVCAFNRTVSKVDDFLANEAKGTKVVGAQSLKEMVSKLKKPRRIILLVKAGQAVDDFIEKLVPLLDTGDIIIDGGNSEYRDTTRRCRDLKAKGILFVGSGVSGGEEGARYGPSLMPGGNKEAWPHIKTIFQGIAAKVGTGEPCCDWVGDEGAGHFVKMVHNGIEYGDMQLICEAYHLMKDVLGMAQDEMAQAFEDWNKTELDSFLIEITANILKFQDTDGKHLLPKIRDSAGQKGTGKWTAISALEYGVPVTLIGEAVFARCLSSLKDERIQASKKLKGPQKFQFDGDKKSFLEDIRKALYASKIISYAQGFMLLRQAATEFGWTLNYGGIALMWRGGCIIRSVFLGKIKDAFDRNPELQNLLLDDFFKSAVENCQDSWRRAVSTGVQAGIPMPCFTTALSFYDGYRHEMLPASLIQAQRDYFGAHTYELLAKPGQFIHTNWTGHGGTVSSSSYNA

With `CC(=O)CCCCn1c(=O)c2c(ncn2C)n(C)c1=O`, the nuclear beta-catenin stimulation was 0.1% (inactive) in experiment [1] (at 10 µM) and -0.8% in experiment [1] (stimulation, at 2 µM). In addition, the insulin secretion stimulation in [2] is -1.6% (inactive). Moreover, in [3], the viability decrease is 2.8% (inactive). Moreover, the tube area decrease in experiment [4] was -8.3% (inactive). In [5], the GLP1 secretion stimulation is 1.9% (inactive). Besides, the inhibition of viability in [6] is -8.4% (inactive). Moreover, the viability decrease (inhibition) in experiment [7] is 52.4% (active); in [8] it was 10.8% (inactive). In addition, the inhibition (as a rule, the relative decrease from the control value, in per cent) in [9] was 4.74% (inactive). For the same compound, in experiment [10], the red/green cell ratio (normalised) is 1.09 (inactive). In addition, the normalised cell number was 1.25 in experiment [10] (setting [20]) and 1.37 in experiment [10] (setting [21]). The z-score in experiment [11] (setting [22]) was 0.897 (inactive) and 0.351 (inactive); in [11] (setting [23]) it was 0.0131 and -0.0411. In experiment [12], the remaining NAD is 10 nM (inactive). The luciferase signal in experiment [13] is 88 AU (inactive). The log fold change Tl+ flux is 0.00269 (inactive) in experiment [14]; -0.0305 (inactive) in experiment [15]; -0.00624 (inactive) in [16]; -0.0458 (inactive) in experiment [17]; -0.0218 (inactive) in experiment [18]; 0.00216 (inactive) in experiment [19].
As for `O=C(CCCN1CC=C(n2c(=O)[nH]c3ccccc32)CC1)c1ccc(F)cc1`, the nuclear beta-catenin stimulation was 1% (inactive) in [1] (at 10 µM) and 0.3% in experiment [1] (stimulation, at 2 µM). Further, the insulin secretion stimulation in [2] is 2.7% (inactive). The viability decrease in experiment [3] was -5.9% (inactive). Besides, the tube area decrease in experiment [4] is 16.2% (inactive). In addition, in experiment [5], the GLP1 secretion stimulation is -0.5% (inactive). The inhibition of viability in experiment [6] is 28.5% (inactive). The viability decrease (inhibition) in experiment [7] was 10.4% (inactive); in experiment [8], 3.7% (inactive). Moreover, the inhibition in experiment [9] is 12.8% (inactive). Further, the red/green cell ratio (normalised) in [10] was 0.96 (inactive). Also, the values for the normalised cell number in experiment [10] (setting [20]) and in experiment [10] (setting [21]) were 0.94 and 0.9, respectively. In addition, the z-score in experiment [11] (setting [22]) is -0.163 (inactive) and 0.567 (inactive); in [11] (setting [23]) it was -0.119 and 0.175. For the same compound, in experiment [12], the remaining NAD was 10 nM (inactive). Besides, the luciferase signal in experiment [13] is 68 AU (inactive). Also, the log fold change Tl+ flux in experiment [14] was 0.0359 (inactive); in [15], 0.058 (inactive); in experiment [16], -0.0307 (inactive); in [17], 0.0212 (inactive); in experiment [18], 0.0837 (active); in [19], 0.0699 (inactive).
For the compound `CC[N+](C)(C)c1cccc(O)c1`, the nuclear beta-catenin stimulation is -1.7% (inactive) in [1] (at 10 µM) and 0.9% in experiment [1] (stimulation, at 2 µM). In addition, the insulin secretion stimulation in [2] is 0% (inactive). Further, the viability decrease in experiment [3] was -29% (inactive). For the same compound, the tube area decrease in experiment [4] was -7.4% (inactive). For the same compound, the GLP1 secretion stimulation in experiment [5] was 0.7% (inactive). For the same compound, in [6], the inhibition of viability is -0.1% (inactive). For the same compound, the viability decrease (inhibition) in [7] is -11.1% (inactive); in [8] it was -13.2% (inactive). For the same compound, the inhibition in experiment [9] is -4.48% (inactive). Also, the red/green cell ratio (normalised) in experiment [10] was 1.2 (inactive). Further, the normalised cell number in experiment [10] (setting [20]) was 0.65; in [10] (setting [21]), 0.78. The z-score in [11] (setting [22]) was -0.344 (inactive); in experiment [11] (setting [23]), 0.198. Moreover, the remaining NAD in [12] was 10 nM (inactive). In addition, the luciferase signal in experiment [13] was 68 AU (inactive). In addition, the log fold change Tl+ flux was 0.0242 (inactive) in [14]; 0.0329 (inactive) in experiment [15]; -0.0327 (inactive) in experiment [16]; 0.00231 (inactive) in [17]; -0.022 (inactive) in [18]; 0.0107 (inactive) in [19].
On to `CN(C)CCCN1c2ccccc2Sc2ccc(Cl)cc21`, for which the nuclear beta-catenin stimulation in experiment [1] (at 10 µM) was 5.5% (inactive); in [1] (stimulation, at 2 µM), 0.9%. In addition, in experiment [2], the insulin secretion stimulation was 8.9% (inactive). Also, the viability decrease in experiment [3] is 82% (active). The tube area decrease in experiment [4] is 68.7% (active). The GLP1 secretion stimulation in experiment [5] was 15.5% (inactive). Moreover, in experiment [6], the inhibition of viability is 96.1% (active). Also, the viability decrease (inhibition) in experiment [7] is 128% (active); in experiment [8] it was 93.1% (active). Moreover, the inhibition in [9] is 10.5% (inactive). Besides, the red/green cell ratio (normalised) in experiment [10] is 1.34 (inactive). The normalised cell number in experiment [10] (setting [20]) worked out at 0.97; in experiment [10] (setting [21]), 1.3. The z-score was 2.27 (active) and 0.163 (inactive) and 0.651 (inactive) in experiment [11] (setting [22]); -0.778 and 0.446 and 0.902 in [11] (setting [23]). Also, the remaining NAD in [12] was 10 nM (inactive). The luciferase signal in experiment [13] was 68 AU (inactive). The log fold change Tl+ flux was 0.156 (active) in experiment [14]; 0.221 (active) in [15]; 0.0114 (inactive) in experiment [16]; -0.0248 (inactive) in experiment [17]; 0.272 (active) in experiment [18]; 0.103 (active) in experiment [19].

For the origin of these results see PubChem BioAssay.
